# From PubChem BioAssay (NCI)
# Compounds without any hit were thinned out: in the full panel of roughly 83,000, 20% have a hit.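 Interpretation: 100, growth as untreated; towards 0, rising growth inhibition; 0, no net growth; 0 to -100, cell death. Compounds scoring below 10 were considered active.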 A number with no mark means an inactive call. Active and inactive are the calls of the source.
# Key:
# Experiment in all cases: NCI-60 one-dose screen, 48 h (100 = growth as untreated, 0 = no growth, -100 = all killed)
# Settings in all cases: 10 µM unless noted
# [1] = test system: NCI-H23 lung
# [2] = test system: NCI-H226 lung
# [3] = test system: NCI-H322M lung
# [4] = test system: HOP-62 NSCLC
# [5] = test system: NCI-H460 lung
# [6] = test system: HOP-92 NSCLC
# [7] = test system: NCI-H522 lung
# [8] = test system: 786-0 renal
# [9] = test system: COLO 205 colon
# [10] = test system: A549/ATCC NSCLC
Compound,growth [1],growth [2],growth [3],growth [4],growth [5],growth [6],growth [7],growth [8],growth [9],growth [10] [%]
O=C(Nc1ccc2[nH]ncc2c1)c1csc(Nc2ccccc2)n1,47.3%,67.2%,46.5%,50.7%,11.9%,77.9%,17.5%,38.9%,33.2%,
COc1cc2c(c(OC)c1OC)CCC(c1cccc(NC(=O)c3cccc(Cl)c3)c1)O2 (configuration not stated),92.7%,79.8%,90.3%,92.8%,96.9%,83.1%,62.1%,96.7%,94.2%,
CCCN1C2CCC1/C(=C\c1ccc(OC)cc1)C(=O)/C2=C/c1ccc(OC)cc1,67.5%,71.5%,92%,89.1%,76.9%,58.1%,51.2%,85.2%,76%,
COc1ccc(CNc2c3ccccc3nc3ccccc23)cc1OC,15.1%,27.9%,29.8%,34.5%,6.17% (active),-9.67% (active),18.2%,25.4%,5.3% (active),
O=C(O)/C=C\C(=O)Nc1ccc2c(c1)Cc1cc(F)ccc1-2,95.9%,98.3%,99.7%,87.9%,110%,97.5%,90.9%,99.7%,105%,106
CC1OC(C(=O)N2CCN(CCO)CC2)CC1COC1CCCCC1 (configuration not stated),94% [50 µM],84.3% [50 µM],90.9% [50 µM],85.7% [50 µM],100% [50 µM],87% [50 µM],93.2% [50 µM],109% [50 µM],105% [50 µM],
CCCCCCCCOC(=O)c1c(C)[nH]c(/C=C2\N=C(c3ccc[nH]3)C=C2OC)c1C,3.19% (active),9.15% (active),26%,12.7%,10.2%,-12.5% (active),4.04% (active),-40.1% (active),-33.7% (active),
CC(=O)Oc1ccccc1C(=O)N(Cc1ccc2c(Cl)cc(Cl)c(O)c2n1)c1ccccc1,50.3%,66.4%,54.9%,36.6%,29.7%,61.6%,72.2%,59.1%,93.7%,29.2
CCN1C(=O)N(CC)C2C1NN=c1s/c(=C\c3ccc(F)cc3)c(=O)n12 (configuration not stated),39.3%,63.4%,44.2%,39.3%,5.08% (active),43.6%,-5.22% (active),35%,5.08% (active),15.5
C=CCn1c(SCC(=O)Nc2ccc(C(=O)/C=C/c3ccc(Cl)cc3)cc2)nnc1-c1ccc(Cl)c(Cl)c1,85%,85.7%,83.4%,84.3%,90.2%,70.2%,66.5%,82.9%,100%,67.4
Cc1cc(C(=O)Nc2cc(Nc3ncccc3-c3ncnc4nc[nH]c34)ccc2F)cc(C(C)(C)C#N)c1,19.1%,39.9%,56.6%,48.5%,33.4%,-13.4% (active),53.7%,63.5%,13.3%,48.7
O=C(CNc1ncco1)Nc1ccc(S(=O)(=O)c2ccc(NC(=O)CNc3ncco3)cc2)cc1,4.33% (active),-17.7% (active),75.2%,32.7%,-60.4% (active),81%,-96.9% (active),20.9%,-59.9% (active),
CC(Cc1cccc2ccccc12)C(N)=O (configuration not stated),99.9%,100%,98.1%,94.6%,110%,81.1%,96.6%,97.7%,111%,
